Five compounds from PubChem BioAssay (NCATS) can be followed below.

Results filed as inconclusive are left out. Entries that show only a call come without a potency. Calls of active or inactive are those of the source. The call rests on the fitted dose curve; in most records, active means well fitted inhibition curve with a large enough effect; inconclusive means small, poorly fitted or top-dose-only effect; inactive means flat fitted curve, though single readings scatter.

Calcium and integrin-binding protein 1 (Homo sapiens), sequence (Q99828 whole entry, looked up): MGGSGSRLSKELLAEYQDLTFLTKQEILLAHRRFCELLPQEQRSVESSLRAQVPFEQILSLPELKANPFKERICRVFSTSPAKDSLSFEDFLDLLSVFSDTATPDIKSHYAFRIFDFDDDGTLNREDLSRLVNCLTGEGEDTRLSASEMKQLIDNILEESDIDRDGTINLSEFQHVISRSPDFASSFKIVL

The target in the test is Calcium and integrin-binding protein 1 (Homo sapiens) (UniProt Q99828). Put plainly: Primary qHTS for Identification of Calcium Integrin Binding Protein 1 (CIB1) Competitor (AID 1508620).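 Further: GST tagged CIB1 binding a fluorescein labelled alphaIIb integrin peptide tracer; top concentration of the series differs between compounds.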 Particulars: CIB1-GST / FITC-alphaIIb peptide fluorescence polarization; series mostly up to 114 µM. The method in brief:
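Fluorescence polarization competition: CIB1-GST (1 uM final) preincubated with compound 15 min at room temperature, then FITC-labeled alphaIIb peptide (100 nM final) added for another 15 min. Polarization read at Ex 480/Em 540.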
Turning to `CN1CCN(c2cccc(Nc3nn4c(=O)c5ccc(F)cc5nc4s3)c2)CC1`, the Potency result is “inactive”.

As for `O=C(COC(=O)CNC(=O)C1CCCCC1)Nc1cc(C(F)(F)F)ccc1Cl`, the Potency entry is “inactive”.

As to `CC(C)(C)n1cnc2cc(C(=O)N3CCCCC3)ccc21`, the Potency result is “inactive”.

In the case of `Cc1ccc(C(=O)NC2CCN(C#N)CC2)cc1`, the Potency entry is “inactive”.

For `COc1cccc(C2c3c(ncn(-c4cccc(F)c4)c3=N)Oc3ccc4ccccc4c32)c1` (stereo not given), the Potency result was “inactive”.
